PubChem BioAssay (NCATS)
Records with an inconclusive call do not appear. A number with no mark means an inactive call. Active and inactive are the calls of the source. Calls follow the shape of the dose curve; as a rule, active = well fitted cell-killing curve with a large enough effect; inconclusive = small, poorly fitted or top-dose-only effect; inactive = flat fitted curve, though single readings scatter.

Assay: qHTS of pediatric cancer cell lines to identify multiple opportunities for drug repurposing: Primary screen for BT-12 cells (AID 1347101); also: nearly all actives have a fitted effect of over 25% in size
Settings: BT-12 viability, CellTiter-Glo luminescence, 48 h; series mostly up to 57.3 µM
From the text: Drug repurposing or repositioning has been offered as a strategy for drug development in oncology programs. This approach has special potential for childhood cancers and other rare or orphan diseases, where the expected return on new drug development has been a disincentive to pharmaceuticals.
In this project we exploit the poly-pharmacology of drugs to discover new indications via phenotypic screening of a panel of 19 well-characterized cell lines derived from solid tumors seen in children and adolescents. The goal is to identify approved drugs with previously unrecognized anticancer properties that has the potential to reveal new mechanisms and biological processes involved in carcinogenesis or drug resistance. We employed a titration-based paradigm (quantitative high-throughput screening or qHTS), where all compounds were tested at multiple concentrations for their effect on cell viability. Concentration-response curves (CRCs) were derived directly from the primary screen, and both potency and efficacy values were used to identify compounds with robust bioactivity profiles. We screened the NIH Chemical Genomics Center (NCGC) Pharmaceutical Collection (NPC) and Mechanism Interrogation Plate (MIPE) small molecule collections of approved and investigational compounds against these cell lines; and measured metabolically active cells after 48 hours of compound treatment as a proxy for cell viability.
Assay Submitter: Nathalia J. Martinez, National Center for Advancing Translational Sciences, National Institutes of Health, Rockville, MD, USA; email: natalia.martinez@nih.gov
[1] Shen, M et al. Quantitative high-throughput phenotypic screening of pediatric cancer cell lines identifies multiple opportunities for drug repurposing. Oncotarget 2017 Dec 19;9(4):4758-4772. PMID 29435139.
The cells were obtained from University of North Carolina (UNC), Pediatric Preclinical Testing Program (PPT), and Coriell Institute (CI).
qHTS cell viability assay:
Cells were assayed in growth media at a density of 500-1,000 cells/well. Five microliters of cells were dispensed into 1,536-well, white, solid-bottom, TC-treated plates (Greiner Bio One) using a multidrop dispenser and incubated at 37 degrees C, 5% CO2, under a humidified atmosphere for 5 hours. Twenty-three nanoliters of compounds and controls (neutral control DMSO or positive control bortezomib at final concentration of 2.3 µM) were subsequently transferred by Kalypsys pintool. For primary screens, the MIPE collection was tested at 11-point dilutions (final concentrations range from 0.78 nM to 46 µM) and the NPC collection at 8-point dilutions (final concentrations range from 0.59 nM to 46 µM). Compounds tested in follow-up screens were assayed at 11-point dilutions. Cells were incubated for 48 hours, followed by addition of 3 µL of CellTiter-Glo (Promega). After a 15 min incubation at room temperature, samples were analyzed for luminescence intensity using a ViewLux High-throughput CCD imager equipped with clear filters.
In the case of OCC(O)CS (stereo not given), the outcome is reported as “inactive”.
In the case of O=S1(=O)OC(c2ccc(O)cc2)(c2ccc(O)cc2)c2ccccc21, the outcome is reported as “inactive”.
With NC(=O)NC1NC(=O)NC1=O (stereo not given) the outcome was “inactive”.
For Cc1ccc(S(=O)(=O)NC(=O)NC2CCCCC2)cc1, the outcome was “inactive”.
For Cc1cccc(Nc2ccccc2C(=O)O)c1C, the outcome was “inactive”.
With CC(=O)OCC(COC(C)=O)OC(C)=O the outcome was “inactive”.
In the case of CCOc1cc(NC(C)=O)ccc1C(=O)OC, the outcome is reported as “inactive”.
For Cn1c(=O)c2c(ncn2CCO)n(C)c1=O, the outcome was “inactive”.
For O=C1c2ccccc2S(=O)(=O)N1CCCCN1CCN(c2ncccn2)CC1, the outcome was “inactive”.
In the case of Cc1cc(OI)c(C(C)C)cc1-c1cc(C(C)C)c(OI)cc1C, the outcome is reported as “inactive”.
For CCN1CC(CCN2CCOCC2)C(c2ccccc2)(c2ccccc2)C1=O (stereo not given), the outcome was “inactive”.
With Nc1ccncc1N the outcome was “inactive”.
In the case of Cc1ccsc1C(=CCCN1CCC[C@@H](C(=O)O)C1)c1sccc1C, the outcome is reported as “inactive”.
For O=C(O)C(S)C(S)C(=O)O (stereo not given), the outcome was “inactive”.
In the case of NS(=O)(=O)c1cc2c(cc1C(F)(F)F)NCNS2(=O)=O, the outcome is reported as “inactive”.
In the case of COC(=O)c1ccccc1C(=O)c1ccc(OCCN2CCCCC2)cc1, the outcome is reported as “inactive”.
For Cc1ccc(C(C)C)c(O)c1, the outcome was “inactive”.
For Cc1c(Cn2ccnc2)c2ccccc2n1CCC(=O)O, the outcome was “inactive”.
In the case of CC(C)c1cc2c(cc1S(=O)(=O)O)[C@@]1(C)CCC[C@@](C)(C(=O)O)[C@@H]1CC2, the outcome is reported as “inactive”.
With COc1ccc(C(=O)NCc2ccc(OCCN(C)C)cc2)cc1OC the outcome was “inactive”.
For CC(=O)NCc1c(I)c(NC(C)=O)c(I)c(C(=O)O)c1I, the outcome was “inactive”.
In the case of CCCCCCCC(=O)OCC(O)CO (stereo not given), the outcome is reported as “inactive”.
With NC(N)=NCCN1CCCCCCC1 the activity change, negative = cytotoxic was 7.77% [at 0.745 µM].
In the case of Cc1c(N(C)C)c(=O)n(-c2ccccc2)n1C, the outcome is reported as “inactive”.
In the case of CC(C)=CCC[C@@](C)(O)[C@H]1CC=C(C)CC1, the outcome is reported as “inactive”.
With Cc1ccsc1/C=C/C1=NCCCN1C the outcome was “inactive”.
In the case of CCc1nnc(NS(=O)(=O)c2ccc(N)cc2)s1, the outcome is reported as “inactive”.
In the case of CCCCC1(COC(=O)CCC(=O)O)C(=O)N(c2ccccc2)N(c2ccccc2)C1=O, the outcome is reported as “inactive”.
With CCC(C)(CN(C)C)OC(=O)c1ccccc1 (stereo not given) the outcome was “inactive”.
With CC[C@H](C)[C@H](N)C(=O)O the outcome was “inactive”.
With CCS(=O)(=O)CCn1c([N+](=O)[O-])cnc1C the outcome was “inactive”.
In the case of CC(=O)N[C@H]1[C@H]([C@H](O)[C@H](O)CO)OC(C(=O)O)=C[C@@H]1N=C(N)N, the outcome is reported as “inactive”.
With CC(=O)Nc1ccc(C(=O)O)cc1 the outcome was “inactive”.
In the case of CCCCCOC(=O)Nc1nc(=O)n([C@@H]2O[C@H](C)[C@@H](O)[C@H]2O)cc1F, the outcome is reported as “inactive”.
With CC1CCc2cc(F)cc3c(=O)c(C(=O)O)cn1c23 (stereo not given) the outcome was “inactive”.
For C=CCNC(N)=S, the outcome was “inactive”.
With CN1CCCN=C1COC(=O)C(O)(c1ccccc1)C1CCCCC1 (stereo not given) the outcome was “inactive”.
For COCC(=O)Nc1c(I)c(C(=O)NCC(O)CO)c(I)c(C(=O)N(C)CC(O)CO)c1I (stereo not given), the outcome was “inactive”.
In the case of O=C(OOC(=O)c1ccccc1)c1ccccc1, the outcome is reported as “inactive”.
For O=C1C(c2[nH]c3ccccc3c2O)=Nc2ccccc21, the outcome was “inactive”.
